PubChem BioAssay (NCATS)
Records with an inconclusive call do not appear. A call without a number means that no potency is given here. The source made the active and inactive calls. Calls come from the whole dose curve; as a rule, active = well fitted inhibition curve with a large enough effect; inconclusive = small, poorly fitted or top-dose-only effect; inactive = no such curve, though single readings can be large or run the other way.

Tests used:
[1] = tested on: Zika virus NS2B-NS3 protease (unlinked complex); test: Primary screen GU Rhodamine qHTS for Zika virus inhibitors: Unlinked NS2B-NS3 protease assay (AID 1347159); settings: Recombinant ZIKV NS2B-NS3 protease, Rhodamine110 substrate fluorescence; series mostly up to 107 µM; note: nearly all actives have a fitted effect of over 60% in size
In short: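 A qHTS format was used, with compound concentrations ranging up to 114 microM. Each compound was preincubated with 25 nM NS2B-NS3 protease, and the substrate was then added at 1.5 microM. Curves were fitted with a 4-parameter Hill model.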

[2] = tested on: Zika virus NS2B-NS3 protease (linked construct); test: Primary screen NINDS Rhodamine qHTS for Zika virus inhibitors (AID 1347160); settings: purified NS2B-NS3 protease, Rhodamine110 substrate fluorescence; series mostly up to 57.1 µM; note: nearly all actives have a fitted effect of over 55% in size
In short: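 Kinetic fluorescence (Ex 480 nm, Em 540 nm) over 15 min with 1.5 microM Rhodamine110 peptide and 25 nM linked protease.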

SMILES	Potency [1]	Potency [2]
COc1cc(O)cc(/C=C/c2ccc(O[C@@H]3O[C@H](CO)[C@@H](O)[C@H](O)[C@H]3O)cc2)c1	inactive	inactive
CO/N=C(/C(=O)N[C@@H]1C(=O)N2C(C(=O)O)=C(Cn3ccc(=N)n3CCO)CS[C@H]12)c1csc(N)n1	inactive	inactive
Cn1nnc(-c2ccc(-c3ccc(N4C[C@H](COP(=O)(O)O)OC4=O)cc3F)cn2)n1	inactive	inactive
CO[C@H]1O[C@@H]2O[C@]3(C)CC[C@H]4[C@H](C)CC[C@@H]([C@H]1C)[C@@]24OO3	inactive	inactive
CC1C(=O)OCC2=CCN3CCC(OC(=O)C(C)(O)C1(C)O)C23 (configuration not stated)	inactive	inactive
CC(CCC1(O)OC2CC3C4CCC5CC(O[C@@H]6O[C@H](CO)[C@@H](O)[C@H](O)[C@H]6O[C@@H]6O[C@@H](C)[C@H](O)[C@@H](O)[C@H]6O)C(O)CC5(C)C4CCC3(C)C2C1C)CO[C@@H]1O[C@H](CO)[C@@H](O)[C@H](O)[C@H]1O (some centres not stated)	inactive	inactive
COC1C(CO)OC(n2cnc3c(=O)[nH]cnc32)C1O (configuration not stated)	inactive	inactive
COC(=O)C1(C)CCC2(C(=O)O)CCC3(C)C(=CCC4C5(C)CC(O)C(OC6OCC(O)C(O)C6O)C(C)(CO)C5CCC43C)C2C1 (configuration not stated)	inactive	inactive
COC(=O)C1=CO[C@@H](O)C2C(CO)=CCC12 (some centres not stated)	inactive	inactive
COc1c(C)c(OCC(O)C(C)(C)O)cc2c1COC2=O (configuration not stated)	inactive	inactive
C=C(C)C1CC[C@]2(C(=O)O)CC[C@]3(C(=O)O)[C@H](CCC4[C@@]5(C)CC[C@H](O)C(C)(C)C5CC[C@]43C)C12 (some centres not stated)	inactive	inactive
